Assay outcomes: PubChem, Johns Hopkins Ion Channel Center
Sampled rows, rich in hits. Any-hit rate of the full collection: about 2.4%.
CHT inh: inhibitors of human choline transporter CHT | 0.86% of 310,000 active | CHT-expressing cells, membrane potential dye, choline response; active compounds read low | High affinity choline transporter 1 (Homo sapiens), Q9GZV3 | B-score at 10 µM;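 active = B-score over 3 SD under the library average, and starting fluorescence ratio not unusually high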;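 note: choline stimulus applied at its EC90 after an EC20 pre-addition; B-score computed on integrated fluorescence ratio after choline addition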
TMEM16A inh: TMEM16A chloride channel inhibitors, primary screen, cell-based, HTS. Anoctamin-1 (Mus musculus), Q8BHY3. HEK293 TMEM16A/YFP iodide influx fluorescence, ionomycin. normalized B-score (activity score, 25-100; higher = stronger inhibition) at 10 µM. 1.2% of 310,000 active. AID 588511, 2011;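 active = ratio plate-corrected score three or more library SD toward inhibition, starting fluorescence score within five deviations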;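 note: score derived from kinetic fluorescence span divided by baseline fluorescence per well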
Target sequence (Q8BHY3 whole entry, looked up): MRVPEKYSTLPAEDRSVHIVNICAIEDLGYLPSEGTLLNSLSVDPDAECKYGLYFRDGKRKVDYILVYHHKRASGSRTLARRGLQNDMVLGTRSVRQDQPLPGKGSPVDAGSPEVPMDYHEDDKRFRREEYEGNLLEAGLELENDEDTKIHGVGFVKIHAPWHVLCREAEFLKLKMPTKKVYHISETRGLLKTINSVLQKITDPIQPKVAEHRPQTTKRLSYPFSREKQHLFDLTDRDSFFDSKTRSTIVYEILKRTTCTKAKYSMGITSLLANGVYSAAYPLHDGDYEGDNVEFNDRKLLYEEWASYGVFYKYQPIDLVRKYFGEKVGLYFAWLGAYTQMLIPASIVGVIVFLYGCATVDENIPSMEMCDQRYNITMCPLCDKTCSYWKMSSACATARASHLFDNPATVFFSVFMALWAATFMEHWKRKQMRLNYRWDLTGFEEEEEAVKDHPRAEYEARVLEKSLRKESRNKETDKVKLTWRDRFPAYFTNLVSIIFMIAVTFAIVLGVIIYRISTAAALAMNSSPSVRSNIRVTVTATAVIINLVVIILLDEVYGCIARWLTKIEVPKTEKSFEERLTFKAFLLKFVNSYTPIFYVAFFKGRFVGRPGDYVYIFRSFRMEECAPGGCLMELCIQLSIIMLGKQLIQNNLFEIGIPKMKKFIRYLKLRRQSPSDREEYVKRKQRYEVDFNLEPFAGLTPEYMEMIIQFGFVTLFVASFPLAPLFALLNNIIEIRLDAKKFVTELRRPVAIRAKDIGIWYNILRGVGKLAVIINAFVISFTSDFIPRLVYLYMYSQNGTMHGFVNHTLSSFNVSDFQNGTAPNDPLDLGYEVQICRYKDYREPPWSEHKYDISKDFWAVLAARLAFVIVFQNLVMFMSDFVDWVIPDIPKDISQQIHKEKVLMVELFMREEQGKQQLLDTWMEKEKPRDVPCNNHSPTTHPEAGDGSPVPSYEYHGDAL
TMEM16A act: TMEM16A chloride channel activators or potentiators, primary screen, cell-based, HTS | B-score at 10 µM | 0.3% of 340,000 active | HEK293 TMEM16A/YFP-H148Q/I152L, iodide quench fluorescence; active compounds read low | Anoctamin-1 (Mus musculus), Q8BHY3;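 active = fluorescence-ratio B-score plate-corrected deviation score at least 3 library SD below zero, with starting fluorescence score within 5 deviations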;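 note: channel opened by trigger with iodide after compound preincubation; score built on the fluorescence ratio of max minus min over baseline; more negative score means more quench and so TMEM16A activation or potentiation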
CHT allo act: CHT positive allosteric modulators, primary screen, cell-based, membrane potential dye, choline EC20; AID 488977, 2010; 0.49% of 310,000 active; CHT-expressing cells; active compounds read high; LV-AA mutant CHT in HEK293 cells; B-score at 10 µM;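 active = initial fluorescence not abnormally high and integrated response B-score, plate-corrected, over 3 SD above library mean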
CHT block conf: CHT inhibitors, confirmation, cell-based, membrane potential dye, duplicate. 70% of 2,400 active. CHT activity remaining % of control (active compounds read low), % at 10 µM. CHT-expressing cells, choline membrane potential dye; LV-to-AA substituted CHT, HEK293 cells. shares compounds with CHT inh;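 active = choline transporter activity left, mean of duplicates at 10 µM, below buffer-only control mean minus 3 SD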;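 note: depolarization triggered by choline at its EC90 following an EC20 pre-addition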
HEK293 MPD ctr: membrane potential effects in parental HEK293, counter-screen for CHT inhibitor project, cell-based, membrane potential dye. membrane potential ratio readout (active if shifted either direction beyond buffer ±3SD; no single direction) at 10 µM. shares compounds with CHT inh. 4% of 2,400 active. choline response; active = decrease or increase beyond buffer ±3SD;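 note: parental cells lack the transporter so any hit is non-specific; ratio is peak minus trough fluorescence over baseline after EC90 choline challenge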
Each line names hits and unclear results; the compound was inactive in the other large screens (follow-up assays come after a bar, where shown).

CC1=NN(c2cccc(Cl)c2)C(=O)C1	none | CHT block conf inactive | HEK293 MPD ctr inactive
CNC(=O)C12CC3CC(CC(Cl)(C3)C1)C2	none
CN(C)/C=C1\C(=O)ON=C1c1ccccc1	none
Cc1ccccc1CNc1ccc(C(CC(N)=O)NC(=O)c2ccccc2)cc1[N+](=O)[O-] (stereo not given)	CHT inh -5.4 | CHT block conf inactive | HEK293 MPD ctr inactive
CC1CCN(C(=O)C(C)OC(=O)CSc2ccc([N+](=O)[O-])cc2)CC1 (stereo not given)	none (no result: CHT inh, TMEM16A inh, CHT allo act)
CCN1CCN(CC(=O)N2N=C(c3cccs3)CC2c2ccc(OC)c(OC)c2)C(=O)C1=O (stereo not given)	none
Cc1ccc(S(=O)(=O)N2CCN(C(=O)CN3CCOCC3)C2C(C)C)cc1 (stereo not given)	none
O=C(NC1CCCCC1)C(c1ccncc1)N(C(=O)Cc1cccs1)c1ccccc1 (stereo not given)	none
O=S(=O)(NC1CC1)c1ccc(S(=O)(=O)N2CCCC3(CCCCC3)C2)cc1	none
O=C1ON=C(c2ccccc2)/C1=C/c1ccco1	CHT inh -6.6 | CHT block conf 50% | HEK293 MPD ctr inactive
CC(C)(C)C1CCC(C(=O)OCC(=O)c2ccc[nH]2)CC1 (stereo not given)	none
N#C/C(=C(/O)COc1ccc(Cl)cc1)c1nc2ccccc2s1	TMEM16A inh 100
Cc1ccc(NC(=O)CNC(=O)c2cccc(Cl)c2)nc1	CHT inh -6.19 | CHT block conf 26.0% | HEK293 MPD ctr inactive
O=C(Nc1cccc(S(=O)(=O)NC2=NCCC2)c1)c1cc(Cl)ccc1[N+](=O)[O-]	CHT inh -6.8 | CHT block conf 21% | HEK293 MPD ctr inactive
CCOc1ccc(-n2ccc(=O)c(C(=O)Nc3ccc(S(=O)(=O)Nc4nccs4)cc3)n2)cc1	TMEM16A act -23
C=CCn1c(SCc2nc3ccccc3nc2C)nnc1-c1ccoc1C	none
O=C1CSC(=S)N1/N=C/c1c(F)cccc1F	CHT inh -5.6 | CHT block conf 71% | HEK293 MPD ctr inactive
Oc1ccc(Br)cc1/C=N/n1c(-c2ccccc2)n[nH]c1=S	none
COc1ccc(NC(=O)Cn2nnc(-c3ccccc3F)n2)cc1	none
COC(=O)C(Oc1ccc2c(-c3ccc(OC)cc3)cc(=O)oc2c1)c1ccccc1 (stereo not given)	CHT inh -6.2 | CHT block conf inactive | HEK293 MPD ctr inactive
COC(=O)/C(=C/c1c[nH]c2ccccc12)[N+](=O)[O-]	CHT inh -4.94 | CHT block conf 58.2% | HEK293 MPD ctr inactive
CC1Cc2ccccc2N1CC(=O)NC(c1ccccc1)c1ccccc1 (stereo not given)	none
COC(=O)Cn1ccc(N(C)C)c(C#N)c1=O	CHT inh -15.1 | CHT block conf 8.7% | HEK293 MPD ctr inactive
CNc1nc(SCC(=O)Nc2ccc(Cl)c(Cl)c2)nc(N2CCOCC2)n1	none
COc1ccc(-c2csc(/C(C#N)=C\c3ccc(O)c([N+](=O)[O-])c3)n2)cc1OC	TMEM16A inh 100
O=C1CC(O)(c2ccccc2)C(c2ccccc2)=C1c1ccccc1 (stereo not given)	none
O=C(COc1ccc(F)cc1)Nc1c(C(=O)N2CCC(N3CCCCC3)CC2)oc2ccccc12	CHT inh -11.9 | CHT block conf 28.8% | HEK293 MPD ctr inactive
CCOC(=O)N1CCN(C(=O)C(=O)N/N=C/c2ccc(OC)cc2OC)CC1	none
O=C(NNS(=O)(=O)c1ccccc1[N+](=O)[O-])c1ccccc1Cl	none
O=C(c1ccco1)N1CCN(c2ncccn2)CC1	none
CCCCn1c(CN2CCN(c3ccccc3)CC2)nc2c1c(=O)n(C)c(=O)n2C	CHT inh -9.6 | CHT block conf -42% | HEK293 MPD ctr inactive
O=C(O)c1cnn(-c2nc(-c3cccc([N+](=O)[O-])c3)cs2)c1C(F)(F)F	CHT inh -6 | CHT block conf 66% | HEK293 MPD ctr inactive
Cc1cccc(C)c1NC(=S)Nc1ccc(F)cc1	none
CC(C)(C)CC(C)(C)NCC(O)COc1c(F)cc(Br)cc1F (stereo not given)	CHT inh -5.53 | CHT block conf 60.1% | HEK293 MPD ctr -9.05
Cc1ccc(Nc2nnc(C3C(=O)N(C)C4(C)CC3c3cc(Br)ccc3O4)s2)cc1 (stereo not given)	CHT inh -5.49 | CHT block conf inactive | HEK293 MPD ctr inactive
COc1ccc(/C(N)=N/OC(=O)CSc2ccccc2)cc1	none
O=C(NC1CCCC1)C(c1ccc(F)cc1)N(C(=O)Cc1cccs1)c1ccc2c(c1)OCCO2 (stereo not given)	none
Cc1cc2c(ncn2Cc2ccccc2)c([N+](=O)[O-])c1C	CHT inh -5.3 | CHT block conf 51% | HEK293 MPD ctr inactive
CN(C)c1cccc2cccc(N(C)C)c12	none
CC(C)(C)NC(=O)NC(=O)COC(=O)c1cccc(OC(F)F)c1	none
Cc1nnc(NC(=O)C(C)Sc2nnc(CCNC(=O)c3ccccc3F)n2C)s1 (stereo not given)	none
O=C(CSc1c2c(nc3ccc(Cl)cc13)CCCC2)NCCCN1CCOCC1	CHT inh -8.63 | CHT block conf 18.2% | HEK293 MPD ctr inactive
Cc1ccccc1NS(=O)(=O)c1ccc(N2CCCC2=O)cc1	CHT inh -4.96 | CHT block conf inactive | HEK293 MPD ctr inactive
Cc1ccccc1NC(=O)c1ccc(CN2CC(=O)N3CCCCC3C2=O)cc1 (stereo not given)	none
CCCn1c2ccccc2c2cnn(CC(=O)NCCCN3CCCCC3)c(=O)c21	CHT inh -9.33 | CHT block conf 21.1% | HEK293 MPD ctr inactive
CN1CCN(c2c(/C=N/O)c3ccccc3n2C)CC1	none
Cc1ccccc1NC(=O)c1cccc(S(=O)(=O)Oc2ccc([N+](=O)[O-])cc2)c1	CHT inh -5.7 | CHT block conf inactive | HEK293 MPD ctr inactive
Cc1cccc(OCCCn2c(CCNC(=O)C(C)C)nc3ccccc32)c1	CHT inh -5.12 | CHT block conf inactive | HEK293 MPD ctr inactive
CCCN(CCC)Cc1c(C(=O)N/N=C/C(C)=C\c2ccco2)nnn1-c1nonc1N	CHT inh -5.26 | CHT block conf 60.3% | HEK293 MPD ctr inactive
CN1CCN(/N=C/c2nc(-c3ccc(Cl)cc3)n3ccccc23)CC1	none
CC(C)CCN1C(=O)c2ccc(C(=O)NCC3CCCO3)cc2C1=O (stereo not given)	none
CCC(CC)c1nnc(NC(=O)c2c(C)nn(Cc3ccccc3Cl)c2C)s1	CHT inh -5.07 | CHT block conf inactive | HEK293 MPD ctr inactive
Cc1ccn2cc(-c3cccc(NC(=O)C(C)C)c3)nc2c1	none
